Reference: PubChem BioAssay (NCI)
This is part of a sample that, as a whole, favours compounds with a hit. Of some 83,000 tested, about 20% had one in any assay.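 Compound tested at a single concentration for 48 hours in 96-well plates; a percent growth value below 10 was scored as active.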 The source made the active and inactive calls.

Tests used:
Assay in all cases: NCI-60 one-dose screen, 48 h (100 = growth as untreated, 0 = no growth, -100 = all killed)
Conditions in all cases: 10 µM unless noted
[1] = tested on: SR leukemia
[2] = tested on: RPMI-8226 leukemia
[3] = tested on: OVCAR-8 ovarian
[4] = tested on: OVCAR-5 ovarian
[5] = tested on: OVCAR-4 ovarian
[6] = tested on: SK-OV-3 ovarian
[7] = tested on: IGROV1 ovarian
[8] = tested on: OVCAR-3 ovarian
[9] = tested on: HS 578T breast
[10] = tested on: NCI/ADR-RES ovarian

Measured: growth

CCN1C(=O)N(CC)C2C1NC(=S)N2/N=C/c1ccc(OC)cc1 (stereo not given)
inactive: [1] 24.1% | [2] 85.4% | [3] 70.4% | [4] 82.7% | [5] 81% | [6] 57% | [7] 44.9% | [8] 17.1% | [9] 47.5% | [10] 57.4%

COc1ccc(C(=S)N2CCN(c3ccc(Cl)cc3)CC2)cc1
inactive: [1] 90.5% | [2] 94% | [3] 98.2% | [4] 93.8% | [5] 102% | [6] 98.5% | [7] 109% | [8] 114% | [9] 105% | [10] 97.6%

C=C1C(=O)O[C@H]2[C@H]1CC/C(COC(=O)NCc1ccc(Cn3c(=O)sn(-c4ccc(C#N)cc4)c3=O)cc1)=C\CC[C@@]1(C)O[C@@H]21
active: [2] 6.41% | [8] -39.5%
inactive: [1] 55% | [3] 74.1% | [4] 86% | [5] 46.5% | [6] 93.1% | [7] 57.8% | [9] 99.4% | [10] 103%

COc1ccc(CCN2C(=O)/C(=C/c3ccc(C4Oc5ccccc5C5CC(c6ccccc6)=NN54)cc3)SC2=S)cc1 (stereo not given)
inactive: [1] 105% | [2] 96% | [3] 108% | [4] 103% | [5] 109% | [6] 103% | [7] 100% | [8] 105% | [9] 103% | [10] 110%

CN1CCN(CC(=O)Nc2ccc3ncnc(Nc4ccc(Oc5cccc(C(F)(F)F)c5)c(Cl)c4)c3c2)CC1
inactive: [3] 20.9% | [4] 52.9% | [6] 23.2% | [10] 46.1%
active: [1] -6.28% | [2] -12.7% | [5] -18.8% | [7] -44.6% | [8] 4.81% | [9] -12%

COc1ccc(C(=O)Cn2c(C(=O)c3ccc(Cl)cc3)nc3ccccc32)cc1
inactive: [1] 26.9% | [2] 13% | [3] 69.9% | [4] 90.4% | [5] 62.4% | [6] 98.8% | [7] 39.7% | [8] 52% | [9] 47.2% | [10] 35.9%

COc1cc(/C=N/Nc2ccc(Br)cc2)cc(OC)c1OC
inactive: [1] 68.8% | [2] 58.4% | [3] 54.8% | [4] 68.4% | [5] 51% | [6] 85.2% | [7] 57.3% | [8] 63.3% | [9] 80% | [10] 57.2%

C[C@]1(O)CC(=O)[C@]2(O)C3=C(C=C[C@]2(O)C1)C(=O)c1c(O)cccc1C3=O
active: [2] -0.202% | [3] -12.6% | [5] -97.9% | [8] -32.8%
inactive: [1] 10.5% | [4] 38.8% | [6] 98.8% | [7] 27.1% | [9] 71.8% | [10] 47.2%

C=C1C(=O)O[C@H]2[C@H]1CC/C(COC(=O)/C=C/C(=O)OC/C1=C/CC[C@@]3(C)O[C@H]3[C@H]3OC(=O)C(=C)[C@@H]3CC1)=C\CC[C@@]1(C)O[C@@H]21
inactive: [3] 62.7% | [4] 88.8% | [5] 86.2% | [6] 110% | [7] 87.6% | [9] 90.2% | [10] 96.5%
active: [1] 7.6% | [2] -15.2% | [8] -0.457%

CC1=C(C(=O)Nc2nc(-c3ccc(Cl)cc3)cs2)[C@H](c2ccc(O)cc2)NC(=O)N1
inactive: [1] 113% | [2] 109% | [3] 105% | [4] 106% | [5] 98.6% | [6] 111% | [7] 97.8% | [8] 95.8% | [9] 106% | [10] 101%

CCN1C(=O)N(CC)C2Nn3c(s/c(=C\c4ccccc4Br)c3=O)=NC21 (stereo not given)
inactive: [1] 15.7% | [2] 35.4% | [3] 15.4% | [4] 28.9% | [5] 47.5% | [6] 44.7% | [7] 25.7% | [9] 11.4%
active: [8] -7.24% | [10] 5.54%

Nc1nc(N)c2c(n1)NC(c1ccc(Cl)cc1)C1CCc3ccccc3C1=N2 (stereo not given)
inactive: [1] 33.1% | [2] 41.9% | [3] 70.7% | [4] 103% | [5] 39.2% | [6] 66.8% | [7] 77.2% | [8] 40.5% | [9] 80.9% | [10] 52.5%

COc1ccc(-c2nc(/C=C3\C(=O)N(C)c4ccccc43)c3ccccn23)cc1
active: [1] -7.02%
inactive: [2] 104% | [3] 58.6% | [4] 85.5% | [5] 47.2% | [6] 66.8% | [7] 69.7% | [8] 94.3% | [9] 41.3% | [10] 77.6%

O=C(/C=C/c1ccc(Oc2ccc(Br)cc2)cc1)c1ccc(Br)cc1
inactive: [1] 85.7% | [2] 83.5% | [3] 94.7% | [4] 110% | [5] 95% | [6] 108% | [7] 99% | [8] 102% | [9] 102% | [10] 98.1%

CC1(C)N=C(N)N=C(N)N1c1ccc(CCCCc2ccccc2)c(Cl)c1
active: [1] -8.35% | [2] 4.29% | [7] -24.4% | [8] -10.6%
inactive: [3] 26.1% | [4] 28.5% | [5] 20.6% | [6] 38.1% | [9] 36.4% | [10] 54.8%

Cc1ccnc(Nc2ccc([N+](=O)[O-])c(NCCN3CCOCC3)n2)c1
inactive: [2] 26.1% | [3] 34.8% | [4] 99.1% | [5] 59.4% | [6] 62.1% | [7] 28.4% | [8] 26.1% | [9] 38.3% | [10] 43.9%
active: [1] 9.97%

COC(=O)c1ccc(NC(=O)Nc2ccc(C(=O)OC)cc2)cc1
inactive: [1] 78.9% | [2] 89.9% | [3] 104% | [4] 102% | [5] 113% | [6] 99.3% | [7] 106% | [8] 113% | [9] 92.8% | [10] 108%

C=CCOC(=O)C1=C(C)N(CC)C(=O)NC1c1c(Cl)n(C)c2ccccc12 (stereo not given)
inactive: [1] 96.1% | [2] 93.8% | [3] 98.2% | [4] 90% | [5] 103% | [6] 102% | [7] 98.9% | [8] 108% | [9] 96.4% | [10] 94.1%

CNC(C)[C@H]1CCC2C3CC=C4C(=O)[C@@H](NC(=O)C=C(C)C)CC[C@]4(C)C3CC[C@@]21C (stereo not given in full)
active: [1] -49.7% | [2] -43.7% | [5] -13.3% | [7] 9.81% | [8] -14%
inactive: [3] 42.5% | [4] 66.3% | [6] 46.4% | [9] 10.2% | [10] 39.1%

CCCCNC(=O)c1cc([N+](=O)[O-])cc(C2CCCCC2)c1O
inactive: [1] 84.1% | [2] 17% | [3] 43.9% | [4] 78.6% | [5] 14.3% | [6] 40.3% | [7] 43.2% | [8] 23.1% | [9] 48.3% | [10] 49.6%

CCOC(=O)c1ccccc1-c1c2ccc(=[N+](C)C)cc-2oc2cc(N(C)C)ccc12
active: [3] 2.69% | [4] 4.53% | [6] -2.61%
inactive: [1] 21.9% | [2] 13.8% | [5] 17.9% | [7] 18.4% | [8] 11.1% | [9] 26.1% | [10] 102%

O=C(Cc1ccc(NC(=O)c2cccc(Cl)c2)cc1)NCc1ccccc1
inactive: [1] 11.3% | [2] 65.8% | [3] 67.1% | [4] 73.2% | [5] 82.8% | [6] 57.6% | [7] 49.4% | [8] 16.7% | [9] 32.9% | [10] 50.5%

O=S(=O)(Oc1ccc(Br)cc1)c1ccc(Cl)cc1
inactive: [1] 98.3% | [2] 99.7% | [3] 106% | [4] 92.5% | [5] 98.9% | [6] 108% | [7] 98.8% | [8] 98.3% | [9] 104% | [10] 96.2%

Cc1ccc(-c2nc(SCc3nc4cc(Cl)c(Cl)cc4[nH]3)[nH]c(=O)c2C#N)cc1
inactive: [1] 96.7% | [2] 115% | [3] 98.2% | [4] 101% | [5] 105% | [6] 96.2% | [7] 99.6% | [8] 99.9% | [9] 102% | [10] 111%

NC(=O)c1cccc([C@@H]2O[C@H](CO)[C@@H](O)[C@H]2O)c1
active: [2] -25.7% | [3] 9.76% | [5] -20.6% | [9] 5.46%
inactive: [1] 84% | [4] 102% | [6] 28.7% | [7] 110% | [8] 70.6% | [10] 23.8%

Nc1nc(N)c2c(n1)NC(c1cccc(Nc3ccnc4cc(C(F)(F)F)ccc34)c1)CC(c1ccc(Br)cc1)=N2 (stereo not given)
active: [1] 0.0412% | [2] 5.34%
inactive: [3] 66% | [4] 107% | [5] 77.5% | [6] 57.2% | [7] 58.8% | [8] 38.1% | [9] 68.4% | [10] 56.5%
